Measured values reported in PubChem BioAssay AID2732 (Emory University Molecular Libraries Screening Center, 2010).
Values joined by “and” are separate entries in the source; they are usually repeats but may differ in a detail not shown here. Equal values may be shown once. About 8,200 (3.7%) of roughly 220,000 compounds were called active.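 How the source made its calls: active means compounds that reduced the stress-induced luciferase reporter signal by more than about 70% of percent inhibition (limit read from the data); inactive means the rest.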 The list comes from a sample in which actives are over-represented; it also holds similar structures and randomly drawn compounds.

experiment: blockers of ER-stress CHOP reporter expression – cell-based, unfolded protein response, luciferase reporter, primary screen (AID 2732); conditions: CHO-K1 CHOP-promoter luciferase, tunicamycin-induced, 15-18 h; at 10 µM; active compounds read high;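 further: 0% = tunicamycin plus vehicle and 100% = wells without tunicamycin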

inhibition, active:
O=C(NNc1ccccc1Cl)C(O)(c1cccc(C(F)(F)F)c1)c1cccc(C(F)(F)F)c1 100%, CCCc1nc2c(c(=O)c3ccccc3n2C)c(=O)n1C1CCCCCC1 95.5%, CCc1ccc(NC(=O)CS(=O)CC(=O)NCCCc2ccccc2)cc1 (stereo unspecified) 75.9%, CC(C)Cc1nc(N2CCOCC2)c(C#N)c2c1CCC2 91.2%, CC(C)(C)C1CCC(OC(=O)CCC(=O)Nc2ccccc2)CC1 (stereo unspecified) 71.5%, C/C(Cl)=C\Cn1c(Nc2cccc(C)c2)nc2c1c(=O)n(C)c(=O)n2C 76.1%, CNC(=O)c1nnc(Cc2ccc(Cl)cc2)o1 84.2%, Cc1cc(N2CCOCC2)nc2ccc(NC(=S)N3CCN(Cc4ccccc4)CC3)cc12 80.6%, Cc1cc(C)cc(C(=O)NC(=S)Nc2ccc3[nH]c(=O)[nH]c3c2)c1 81.3%, CSCC[C@H](NC(=O)OC(C)(C)C)C(=O)N/N=C/c1cc2ccc(C)cc2nc1Cl 73.9%, Clc1cccc(CN2COc3c(cc(Cl)c4cccnc34)C2)c1 108%, Cc1ccccc1Cn1c2ccccc2c2cnn(CC(=O)NCc3ccco3)c(=O)c21 90.4%, NC(=O)C1(N2CCCCC2)CCN(C(=O)c2ccc(C#Cc3ccccc3)o2)CC1 78.8%, NC(=O)NC(=O)CSc1nc2cc([N+](=O)[O-])ccc2n1-c1cccc(C(F)(F)F)c1 76.3%, CCOC(=O)C1=C(CN2CCc3ccccc32)NC(=O)NC1c1ccc(Cl)cc1 (stereo unspecified) 85.1%, Cc1ccc(-n2ncc3c2ncn2nc(-c4ccco4)nc32)c(C)c1 105%, COc1cc(SC)ccc1C(=O)Nc1nc(C)cs1 95.2%, CCOC(=O)c1cc(NC(=O)c2ccc(Cl)cc2)c(=O)oc1-c1ccccc1 77.2%

inhibition, inactive:
CNC(=S)NNC(=O)c1ccc(N(C)C)cc1 -5.96%, COc1ccccc1-c1c(C#N)c(N)nc2c1CCC2 -1.63%, O=C(c1[nH]ncc1-c1ccc(Cl)cc1)C1CO1 (stereo unspecified) -97.8%, O=C1[C@@H]2C(Cc3ccc(O)cc3)NC3(C(=O)Nc4ccc(F)cc43)[C@@H]2C(=O)N1c1ccc(F)cc1 (stereo partly specified) 27.9%, O=C(Cn1c[n+](CC(=O)c2ccc([N+](=O)[O-])cc2)cn1)c1ccc([N+](=O)[O-])cc1 -15.2% and -12.2%, CCOC(=O)COc1nc(C)cc(C(F)(F)F)c1C#N 16.9%, O=S(=O)(Nc1ccc(Cl)cn1)c1cnc(Cl)c(Br)c1 9.6%, CCN(CC)CCCNC(=O)CCc1ccccc1 0.68%, Nc1nc(Sc2ncccc2[N+](=O)[O-])n[nH]1 -14.3%, CCn1c(SCC(=O)Nc2ccc3c(c2)OCCO3)nc2c(c1=O)SC(C)C2 (stereo unspecified) 3.73%, CN1CCN(c2ccc(S(=O)(=O)N3CCOCC3)cc2NC(=O)CCc2ccccc2)CC1 -2.84%, O=C(COc1ccc(/C=N/NC(=O)c2ccc(O)cc2)cc1)Nc1ccc([N+](=O)[O-])cc1 0.44%, Cc1ccc(C(=O)NNc2ncnc3ccccc23)cc1 3.67%, CCOC(=O)C1=C(CN2CCc3ccccc32)NC(=O)NC1c1cccc([N+](=O)[O-])c1 (stereo unspecified) 60.9%, Cc1cccc(OCc2nnc(SCn3nnc4ccccc4c3=O)o2)c1 55.9%, C/C=C/C(=O)Nc1ccc(N2CCN(c3ccc(C(F)(F)F)cn3)CC2)nc1 1.12%, CCC(=O)/C(=C(/O)c1ccccc1)c1nc2ccccc2[nH]1 -37.6%, CCOC(=O)COc1ccc([N+](=O)[O-])cc1 3.34%, CCCOc1ccc(-c2nc(N)n[nH]2)cc1 20.8%, CCc1cc(CNC(=O)CC2C(=O)NCCN2Cc2ccccc2C(F)(F)F)on1 (stereo unspecified) 20.4%, COc1ccc(CCNC(=O)C2CC3Cn4c(nc5cc(C)c(C)cc54)C3N2C)cc1 (stereo unspecified) -11.2%, CCOc1ccc(C2c3[nH]c4ccccc4c3CCN2Cc2cccn2-c2ncccn2)cc1 (stereo unspecified) -20%, O=S(=O)(c1ccccc1)N1CN(Cc2ccc(F)cc2)c2nc3ccccc3nc21 3.85%, Cc1nn(CC(=O)N/N=C/c2ccc(F)cc2)c(C)c1[N+](=O)[O-] -4.46%, COc1ccc(-c2cn3ccc(C)cc3n2)cc1 59.3%, CC(NC(=S)Nc1ccccc1)C(c1cccs1)N1CCOCC1 (stereo unspecified) -3.16%, CC(=O)C1=C(C)NC2=C(C(=O)CC(C)(C)C2)C1C (stereo unspecified) 23.4%, Cn1c2ccccc2c(=O)c2c(=O)n(Cc3ccco3)c(COc3ccccc3)nc21 -34.3%, COc1cc(NC(=O)c2cncc(-c3ccc(C#N)cc3)c2)cc(C(=O)Nc2cccc(C(F)(F)F)c2)c1 22.1%, Cc1noc(C)c1COC(=O)COc1ccc(-c2ccccc2)cc1 10.1%, Cc1cc(Nc2ccc(Cl)cc2)nc(N2CCOCC2)n1 0.58%, CCOC(=O)N1CCN(C(=O)c2ccc(S(=O)(=O)c3ccc(C)cc3)c(NC(C)=O)c2)CC1 33.2%, Cn1cnc(S(=O)(=O)Nc2ccc3c(c2)OCCO3)c1 26.2%, CO/N=C/CC(=O)c1ccc(OC)cc1 -19.6%, CCNc1nc(NCC)nc(N/N=C/c2ccc(O)c(OC)c2)n1 -5.61%, C=CCNC(=S)NNC(=O)c1cc(Cl)ccc1OC -7.01%, CCCCCCOC(=O)NCC(O)c1ccccc1 (stereo unspecified) 1.35%, CC(Sc1nc2ccccc2c(=O)n1Cc1ccco1)C(=O)c1ccccc1 (stereo unspecified) 16.2%, CCc1ccnc(NS(=O)(=O)c2ccc3c(c2)OCCO3)c1 16.7%, CN(C)c1cc(-c2ccc(F)cc2)oc(=O)c1Cl 12.7%, CC(C)(C)C(=O)Nc1c(Br)c(C2CC2)nn1-c1ccccc1 0.02%, CCOC(=O)CN(C(=O)COc1nc(-c2ccccc2)cc(C)c1C#N)c1ccc(F)cc1 5.71%, NC(=O)c1ccc(CN2CCC(Cc3ccccc3)CC2)cc1 -9.98%, COC(=O)c1ccc(COc2ccc(/C=N/NC(=O)C(=O)Nc3ccc(OC)cc3)cc2OC)o1 17.4%, CCOC(=O)c1nnn2c1nc(N1CCN(c3ccccc3)CC1)c1ccccc12 4.43%, CSc1ccc(NC(=O)/C=C/C(=O)O)cc1 6.47%, CCOC(=O)c1c(-c2ccc(C)cc2)csc1/N=C(\C)C1=C(O)c2ccccc2C1=O 3.26%, CCOC(=O)Cn1c(N)c(C(=O)OC)sc1=S 25.2%, COC(=O)c1cc(NC(=O)c2cc(C(C)(C)C)nn2Cc2cccc(C)c2)ccc1N1CCOCC1 42.8%, O=C(O)C(c1ccccc1)C1(O)CCCCC1 (stereo unspecified) 3.7%, O=C(CN1CCN(S(=O)(=O)c2ccc(F)cc2)CC1)Nc1ccccc1F 14.5%, O=C(COC(=O)/C=C/c1ccc2c(c1)OCO2)NC1CCS(=O)(=O)C1 (stereo unspecified) 17.7%, CCCn1c(C)cc(C(=O)COC(=O)c2c(C)nn(-c3ccccc3)c2C)c1C 52.2%, COc1cccc(CNCCc2c[nH]c3ccccc23)c1OCc1ccccc1F 12.6%, COc1cc(/C=N/NC(=O)c2ccccc2)ccc1OS(=O)(=O)c1ccccc1 -6.49%, CSc1nc(C)nc(C2CC2)c1C#N 15.9%, C=CCn1c(SCn2nnc3ccccc3c2=O)nnc1-c1ccc(Cl)cc1 17.8%, Cc1cnc(NC(=O)CSc2nnc(C)s2)s1 22.4%, CCCCCCCC(=O)OC(CN1CCCCCC1)CN1CCCC1=O (stereo unspecified) 4.3%, COc1ccc(N2C(=O)C3C(C2=O)C(C(=O)c2ccccc2)N2CCCC32)cc1 (stereo unspecified) 11.9%, O=C(O)CC1=C(Nc2ccccc2)C(=O)N(c2ccccc2)C1c1ccc(Cl)cc1 (stereo unspecified) 8.1%, Cc1cc(C)nc(Nc2n[nH]c(-c3ccccc3N)n2)n1 -32.3%, CCc1ccccc1NC(=O)c1cccs1 39.1%, COc1ccc(/C(C)=N/N2CCOCC2)c(O)c1 4.65%, Cc1ccccc1OCC(O)CN1CCN(c2ccccn2)CC1 (stereo unspecified) 15.9%, c1ccc(-n2ncc3c(N4CCCC4)ncnc32)cc1 -22.2%, CC(NS(=O)(=O)c1ccccc1)c1n[nH]c(=S)n1-c1ccccc1 (stereo unspecified) 19.4%, O=c1[nH]n(-c2cccc(Cl)c2)c2ncccc12 9.34%, CCN(CC)CC(=O)c1c[nH]c2ccc(OC)cc12 -4.19%, CCOC(=O)Cn1c(-c2cccnc2Cl)nc2ccccc21 -1.12%, Cc1cc(SCC(=O)c2ccccc2)nc(SCC(=O)c2ccccc2)n1 15.9%, Cc1ccc(S(=O)(=O)/N=C(/Nc2ccc3[nH]c(=O)[nH]c3c2)c2ccccc2)cc1 -16.7%, Cn1nccc1CNC(=O)c1ccnn1C -26%, CC(=O)Nc1ccc(S(=O)(=O)N2CCSCC2)cc1 -25.3%, O=C1/C(=C/c2cccs2)SC(=S)N1C1CCS(=O)(=O)C1 (stereo unspecified) 8.4%, Cc1ccc(-c2c[n+](=O)c3c(n2[O-])CCC3)cc1 17.5%, O=C(Nc1ccccc1)/C(=C/c1ccc([N+](=O)[O-])cc1)NC(=O)c1ccccc1 51.8%, Cc1cc(OCCCCOc2ccc(C#N)cc2)ccc1[N+](=O)[O-] 32.1%
